KB-V1 MDR tox – kills drug-selected multidrug resistant KB-V1 cells | AID 1347076 | KB-V1 MDR cells viability, CellTiter-Glo, 72 h | Potency, µM (doses to about 46.1 µM), most hits filed as cytotoxic | 400,000 compounds, 3.4% hits; note: potency is the fitted concentration of half-maximal effect; % is set by controls: 0 for no effect and ±100 for the full control effect; nearly all actives have a fitted effect of over 60% in size
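KB-V1, DMEM (no phenol red) + 10% FBS; cpd pin-transferred, titration series; 72 h, 37 degrees C; CellTiter-Glo, luminescence. Data normalized, curve-fit.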
MCF10A rerep – DNA re-replication induction in MCF 10a cells; 350,000 compounds, 2.9% hits; MCF 10A DNA re-replication, Hoechst nuclear intensity, 48 h; Potency, µM (doses to about 46.1 µM), without a hit: at the top dose activity, positive = re-replication, most hits filed as activators; AID 624296; note: potency is the fitted concentration of half-maximal effect; % of control where 0% means no effect; nearly all actives have a fitted effect of over 50% in size
SW480 rerep – DNA re-replication induction in SW480 cells; SW480 DNA re-replication, Hoechst DNA content imaging, 48 h; Potency, µM (series often up to 46.1 µM), for inactives: top-dose re-replication activation, actives largely listed as activators; 340,000 compounds, 1.8% hits; note: potency is the fitted concentration of half-maximal effect; % of control where 0% means no effect; nearly all actives have a fitted effect of over 55% in size
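Compounds, transferred as 23 nL by pin tool, were incubated with cells for 48 hr; DNA content per nucleus was then quantified by Hoechst staining and fluorescence plate imaging.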
IL1B secr inh – blocks inflammasome-driven IL-1 beta release. THP-1 LPS/ATP IL-1B secretion, AlphaLISA, 16 h; hits give low values. activity change, % at 57.5 µM. 360,000 compounds, 4.7% hits; in the data active = activity change below about -50%; inconclusive = mostly about -30% to -49%; note: % is set by controls: 0 for no effect and ±100 for the full control effect
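THP-1 cells pretreated 1 hr with compounds (up to 57.5 uM final), then stimulated with LPS (250 ng/mL final) plus ATP (1.25 mM final); secreted IL-1B measured by AlphaLISA after 16 hr, decreased signal indicating inhibition.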
KB-3-1 tox – KB-3-1 parental cell cytotoxicity; KB-3-1 viability, CellTiter-Glo ATP luminescence, 72 h; Potency, µM (top dose mostly 46.1 µM), most hits filed as cytotoxic; 400,000 compounds, 1.4% hits; note: potency is the fitted concentration of half-maximal effect; % is set by controls: 0 for no effect and ±100 for the full control effect; nearly all actives have a fitted effect of over 60% in size
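Parental KB-3-1 adenocarcinoma cells in phenol-red-free DMEM with 10% FBS were pin-treated with compounds at several concentrations, incubated 72 h at 37 °C, and viability read by CellTiter-Glo luminescence; concentration-effect curves were fitted after normalization.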
* marks the source's active call; other numbers are inactive results; i = inactive; ? = inconclusive; nt = no result shown; ! = not active in a repeat; [ ] = dose if it differs, or a comment. Most compounds without a hit are left out; they make up all but 9.9% or so of the library. Unless noted, calls come from the whole dose curve; as a rule, active = well fitted curve in the direction sought with a large enough effect; inconclusive = small, poorly fitted or top-dose-only effect, or another doubt; inactive = no such curve, though single readings can be large; an effect the other way counts as inactive or inconclusive.

SMILES | KB-V1 MDR tox | MCF10A rerep | SW480 rerep | IL1B secr inh | KB-3-1 tox
Cc1cc(C)cc(NC(=O)CSc2nnc(-c3ccccc3C)o2)c1 | 12µM* | 12% | -4% | -7 | i
Cc1cccnc1NC(=O)c1ccc(Cl)c(S(=O)(=O)N2CCCCC2)c1 | i | 10% | -1% | 16 | i
COc1ccc(CNC(=O)C2CCN(S(=O)(=O)Cc3ccccc3)CC2)cc1 | i | nt | nt | nt | i
Cc1ccc(NC(=S)N(CCN(C)C)Cc2cc3cc(C)cc(C)c3[nH]c2=O)cc1 | ? | 17% | ? | -53* | i
O=S(=O)(c1ccc(Cl)cc1)N1CCN(CCc2ccncc2)CC1 | i | ? | -6% | 5 | i
O=[N+]([O-])c1ccccc1Oc1ccc(S(=O)(=O)N2CCOCC2)cc1 | ? | 17% | ? | 0 | i
COc1ccc(N2C3=C(C(=O)CC(C)(C)C3)C(c3ccccc3OC)C3=C2CC(C)(C)CC3=O)cc1 | ? | 16µM* | 18µM* | -86* | i
CC(=O)c1sc(NC(=O)CCS(=O)(=O)c2ccc(F)cc2)nc1C | i | nt | nt | -94* | i
CCOc1ccc(N2CC(c3nc4ccccc4n3Cc3cccc(Cl)c3)CC2=O)cc1 (stereo unspecified) | i | nt | nt | nt | i
COc1ccc(C2(c3ccc(OC)cc3)NC(=O)N(CC(=O)N(C)c3ccccc3)C2=O)cc1 | i | 0% | 8% | ? | i
Cc1ccccc1/C=N/Nc1ncnc2nc[nH]c12 | i | 0% | 18µM* | 29 | i
NC(COCc1ccccc1)c1csc(Nc2nncc3ccccc23)n1 (stereo unspecified) | ? | nt | nt | ? | i
O=C(CSc1nnc(-c2ccncc2)o1)c1cccc([N+](=O)[O-])c1 | i | -2% | -4% | -51* | i
COc1cccc(OCc2nc3ccccc3n2Cc2ccccc2)c1 | i | nt | nt | nt | i
CCc1ccc([C@@H]2CC=C(C(=O)O)[C@H](c3ccc(C)cc3)N2S(=O)(=O)c2ccc(C)cc2)cc1 | i | -34% | 13% | 51 | i
Cc1cc(Nc2nc3ccccc3nc2Cl)n(-c2ccccc2)n1 | 13µM* | 13µM* | ? | ? | ?
COc1cc(OC)c(OC)cc1/C=N/N(C)c1ccccc1 | i | 2% | -2% | -62* | i
COc1ccc(CNC(=S)Nc2ccc(F)c(Cl)c2)cc1OC | ? | 6% | -2% | -5 | i
CN(CC(=O)Nc1ccc(F)cc1)C(=O)c1cn(-c2ccccc2)nc1-c1cccs1 | i | -1% | -10% | -60* | i
O=C(c1ccccc1-c1ccccc1)N1CCN(c2ccccn2)CC1 | 2.6µM* | 7.3µM* | 7.3µM* | 0 | 2.6µM*
COc1ccc(Cn2c(O)c(/C=N/NC(=O)c3cccnc3)c3ccccc3c2=O)cc1 | i | ? | ? | 131 | i
COc1ccccc1OCCCN1CCC(C(O)(c2ccccc2)c2ccccc2)CC1 | ? | nt | nt | -54* | i
CCN(CC)S(=O)(=O)c1ccc(Cl)c(NC(=O)COC(=O)c2ccc(O)cc2)c1 | i | 4% | 0% | 3 | i
COCCNC(=O)NC(=O)CN1C(=O)NC(Cc2c[nH]c3ccccc23)C1=O (stereo unspecified) | i | -3% | -10% | 26 | i
Cn1c(CCN2CCN(c3ccccn3)CC2)nc2cc(NC(=O)COc3ccc(Cl)cc3)ccc21 | ? | 3% | 7.3µM* | -5 | i
SMILES | KB-V1 MDR tox | MCF10A rerep | SW480 rerep | IL1B secr inh | KB-3-1 tox
O=C(NCc1ccc(F)cc1)N1CCc2ccccc2C1 | i | -2% | -28% | -3 | i
CN[C@H]1C[C@H]2c3[nH]c4ccc(-c5cccc(C)c5)cc4c3CCN2C[C@H]1[C@H](C)O | i | nt | nt | ? | ?
N#Cc1c(NC(=O)CSc2nnnn2C2CCCCC2)sc2c1CCCC2 | 23µM* | 27% | -2% | 15 | i
COc1ccc(Cc2nnc(SCC(=O)c3ccc(OC)cc3)o2)cc1 | i | 6.5µM* | -20% | ? | i
COC(=O)c1ccc(C(=O)OC)c(NC(=S)N2CC(C)CC(C)C2)c1 (stereo unspecified) | 15µM* | -67% | -54% | -12 | i
COc1ccc(NC(=S)N2CCN(S(=O)(=O)c3ccccc3)CC2)cc1 | i | 2% | -24% | -4 | i
Clc1ccccc1N1CCN(Cc2c[nH]c3ccccc23)CC1 | ? | ? | -1%[9.22 µM] | -81* | ?
COc1cc(NS(=O)(=O)c2ccc3c(c2)CC(=O)N3)cc(OC)c1OC | i | nt | nt | nt | i
COC(=O)c1nnn(-c2nonc2N)c1CN1CCc2ccccc21 | ? | 28% | 26% | 39 | 23µM*
O=C1CCc2cc(Cl)c(S(=O)(=O)Nc3ccc(Cl)c(Cl)c3)cc2N1 | i | nt | nt | nt | i
O=C(Oc1c(-c2ccccc2)c(=O)n2c3c(cccc13)CC2)c1ccc(F)cc1 | i | 26µM* | -6% | 44 | i
CN(c1ccccc1)S(=O)(=O)c1ccc(C(=O)NNC(=O)c2ccccc2)cc1 | i | -1% | -46% | 12 | i
COc1ccc(S(=O)(=O)NN(C)C)cc1N(C)S(=O)(=O)c1ccc(Cl)cc1 | i | -8% | -12% | 14 | i
CCCn1c(=O)c2sccc2n2c(CCCC(=O)Nc3ccccc3OCC)nnc12 | i | nt | nt | nt | i
CCOC(=O)C1(CCOc2ccccc2)CCN(Cc2ccc(COC)o2)CC1 | i | 13% | -4% | -57* | i
Cc1ccc([C@H]2C(C(=O)O)=CC[C@@H](c3ccc(Cl)cc3)N2S(=O)(=O)c2ccccc2C)cc1 | i | ? | -6% | 0 | i
O=C(NCCSc1ccccc1)c1ccccc1 | i | ? | 0% | -17 | i
CCC(=O)Nc1nc(CC(=O)Nc2ccccc2)cs1 | 26µM* | 6% | -2% | 16 | i
COc1ccccc1OCC(=O)NNc1c2ccccc2nc2ccccc12 | ? | 1% | ? | ? | i
COCCNC(=O)C1(C)CCCN(C(=O)c2cc(OC)c(OC)c(OC)c2)C1 (stereo unspecified) | i | nt | nt | 18 | i
COC(=O)c1cc2sccc2n1CC(=O)Nc1ccc(C)cc1C | i | nt | nt | nt | i
CC1CCN(CCCNC(=O)c2cc3c(Cl)nc4ccccc4c3s2)CC1 | i | ? | ? | -70* | i
Cc1ccc(NC(=S)NC(NC(=O)c2ccco2)C(Cl)(Cl)Cl)cc1 (stereo unspecified) | i | 16µM* | 9% | -3 | i
O=c1[nH]c(=O)n(Cc2ccco2)c2c1C(C(F)(F)F)(C(F)(F)F)N=C(c1ccc(F)cc1)N2 | ? | 18% | 1% | -68* | ?
CC1CN(S(=O)(=O)c2cc(C(=O)N(C)Cc3cccs3)ccc2Cl)CC(C)O1 (stereo unspecified) | 10µM* | 11% | -3% | 32 | i

Screening results (PubChem)
